Source: PubChem BioAssay (NMMLSC)
Bcl-W Bim block = inhibitors of Bim-Bcl-W interaction, human; actives 0.02% (n = 190,000); bead-based flow cytometry, Bim peptide-Bcl-W binding; inhibition, % at 10 µM;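 further: higher means less fluorescent Bim peptide bound to Bcl-W beads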
Target sequence (Q92843 whole entry, looked up): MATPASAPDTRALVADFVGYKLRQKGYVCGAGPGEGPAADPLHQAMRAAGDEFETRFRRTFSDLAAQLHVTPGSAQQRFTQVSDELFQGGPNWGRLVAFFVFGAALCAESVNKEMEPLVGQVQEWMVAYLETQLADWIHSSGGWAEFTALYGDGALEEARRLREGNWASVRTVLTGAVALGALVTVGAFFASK
Bcl-B Bim block = disrupts Bim peptide binding to human Bcl-B; actives 0.073% (n = 190,000); bead-based flow cytometry; inhibition, % at 10 µM
Target sequence (Q9HD36 whole entry, looked up): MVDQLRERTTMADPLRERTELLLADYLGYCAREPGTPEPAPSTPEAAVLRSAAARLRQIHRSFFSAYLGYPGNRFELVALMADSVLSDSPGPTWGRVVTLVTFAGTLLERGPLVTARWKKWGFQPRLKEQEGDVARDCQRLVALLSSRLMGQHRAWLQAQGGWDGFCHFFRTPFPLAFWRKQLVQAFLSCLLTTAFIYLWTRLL
Bcl-2 Bim block = inhibitors of Bim-Bcl-2 interaction, human; P10415; actives 0.06% (n = 190,000); Bead-based flow cytometry, Bim peptide-Bcl-2 binding; inhibition, % at 10 µM; in the data active means inhibition above about 40%
Bim-Bfl-1 = inhibitors of Bim-Bfl-1 interaction, human; inhibition, % at 10 µM; Bead-based flow cytometry, Bim-Bfl-1 binding inhibition; AID 1008; Q16548; actives 0.12% (n = 190,000)
Target sequence (Q16548 whole entry, looked up): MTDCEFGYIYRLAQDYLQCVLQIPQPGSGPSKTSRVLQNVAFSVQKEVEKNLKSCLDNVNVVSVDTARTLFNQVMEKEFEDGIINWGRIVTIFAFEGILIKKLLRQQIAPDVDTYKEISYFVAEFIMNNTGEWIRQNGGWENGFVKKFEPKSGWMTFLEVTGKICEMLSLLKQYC
Bim-Bcl-XL = inhibitors of Bim-Bcl-XL interaction, human | Q07817 | Bim peptide-Bcl-XL binding, bead flow cytometry, fluorescence | actives 0.04% (n = 190,000) | inhibition, % at 10 µM
Of the large screens only hits and unclear results are named; the others gave an inactive call. An excerpt weighted towards active compounds, which were near 0.18% of everything screened. Unless noted, no stated cut-off is given here; in the data, active means inhibition above about 40%.

N#Cc1c(-c2ccncc2)c2c([nH]c1=S)CCCC2	none
Cc1ccc(-c2cc(-c3ccccc3Cl)c(C#N)c(N)n2)o1	none
O=C(CCl)Nc1cccc2ncccc12	Bcl-B Bim block 57
Cc1ccc(-c2cc(-c3ccccc3)c(C#N)c(N)n2)o1	Bim-Bfl-1 42
O=C1Nc2ccc([N+](=O)[O-])cc2OC1CCN1CCN(Cc2ccc3c(c2)OCO3)CC1 (configuration not stated)	Bcl-B Bim block 73, Bcl-2 Bim block 72, Bim-Bfl-1 47
Cn1ccc(-c2ccccc2)n1	none
COC(=O)c1c(C(=O)OC)c2cccc3cc(-c4ccccc4)c4ccc1c4n32	Bim-Bfl-1 44
O=C(O)c1ccc(N=NN2CCCCCC2)cc1	none
CCCCCCc1cc2cc(C(=O)Nc3ccccc3)c(=O)oc2cc1O	Bcl-B Bim block 50, Bcl-2 Bim block 45
O=C(Nc1ccccc1)Nc1ccc2ncoc2c1	Bcl-B Bim block 52, Bcl-2 Bim block 41, Bim-Bcl-XL 59
O=C(O)c1cccc(NC2=C(Cl)C(=O)c3ccccc3C2=O)c1	Bim-Bfl-1 60
N#Cc1c2ccc(O)cc2n2ccccc12	none
CCC(=O)N(C1=C(NC)C(=O)c2ccccc2C1=O)C(C)C	none
O=C(C1=C[C@H](c2csc3ccccc23)C[C@H](OCc2ccc(CO)cc2)O1)N1CCN(Cc2ccc3c(c2)OCO3)CC1	none
CCOC(=O)c1sc(NC(=O)CSc2n[nH]c(-c3ccccc3)n2)c(C#N)c1C	none
O=C(Nc1ccccc1)Nc1ccc2ocnc2c1	none
CC(C)c1cc(NCC2CCCO2)n2c(nc3ccccc32)c1C#N (configuration not stated)	none
Cc1ccc(-n2nnnc2CCl)cc1	none
Cc1nnc(SCC(=O)c2ccc(C(C)C)cc2)s1	none
Oc1ccc(C2=Nn3c(nnc3-c3ccco3)SC2)cc1O	Bim-Bcl-XL 55
COc1ccc(C(=O)C2CCCN(Cc3c[nH]c4ccccc34)C2)c(OC)c1 (configuration not stated)	none
Cc1cc2nc(/C(C#N)=C/c3ccncc3)[nH]c2cc1C	Bcl-W Bim block 47, Bcl-2 Bim block 44
CCOC(=O)CSC1=NC(=O)/C(=C\c2ccc(OC(C)=O)cc2)S1	Bim-Bfl-1 58
Cc1ccc2c(CC(=O)Nc3cccc(S(=O)(=O)N4CCOCC4)c3)coc2c1	none
CC(C)CC(=O)OCc1cn(-c2ccccc2)nn1	Bcl-B Bim block 80, Bcl-2 Bim block 83, Bim-Bfl-1 58
COc1cc2[nH]c(=S)nc(NCCc3ccc(S(N)(=O)=O)cc3)c2cc1OC	Bim-Bcl-XL 55
Cc1ccc(NC2=C(NC(=O)c3ccccc3)C(=O)c3ccccc3C2=O)cc1Cl	Bim-Bfl-1 50
COc1ccc2c3c(cccc13)N(C)N=C2C	Bcl-W Bim block 70, Bcl-2 Bim block 40, Bim-Bfl-1 73
CN(C)CCNC(=O)C(=O)C1C(=O)Nc2ccccc21 (configuration not stated)	Bcl-B Bim block 70, Bcl-2 Bim block 78, Bim-Bfl-1 52
CN1C(=S)SC(C)(C)C1N(O)C(=O)Nc1ccc(Cl)cc1 (configuration not stated)	none
COC(=O)c1cc2c(-c3ccccc3)cc3ccccn3c-2c1C(=O)OC	none
O=C(NNC(=S)NC1CCCCC1)c1ccccc1O	none
Cc1cc(C)c(C)c(Oc2ncnc(N)c2[N+](=O)[O-])c1	none
O=C(c1ccccc1NS(=O)(=O)c1ccc(Br)s1)N1CCCC1	Bim-Bfl-1 49
COCCN(C(=O)CCc1ccccc1OC)c1nnc(-c2cccnc2)s1	none
CCOC(=O)c1cc2c(=O)n3cccc(C)c3nc2n(Cc2ccco2)c1=NC(=O)c1cccnc1	Bim-Bfl-1 40
Cc1ccc(NC(=O)C2=C(c3ccccc3)S(=O)(=O)CCS2(=O)=O)cc1	none
NC(=O)c1c(NC(=O)C2CCCO2)sc2c1CCCC2 (configuration not stated)	Bim-Bcl-XL 42
O=C(c1ccccc1NS(=O)(=O)c1ccc(F)cc1)N1CCCC1	none
CCN(C(=O)CSc1nnc2c3ccccc3n(CC)c2n1)C1CCS(=O)(=O)C1 (configuration not stated)	none
Cc1nnc(NCc2n[nH]c(=O)c3ccccc23)c2ccccc12	Bcl-B Bim block 57
CCOC(=O)C1C(=O)C=C(Nc2ccccc2F)CC1c1ccccc1 (configuration not stated)	none
CNc1nc2ccccc2n1/N=C/c1cccc(OC)c1OC	Bcl-2 Bim block 92 (no result: Bcl-B Bim block, Bim-Bfl-1)
COCCCNc1nc(=S)[nH]c2cc(OC)c(OC)cc12	none
Cc1ccc(/C=C/C2=Cc3c(sc(NC(=O)CSc4n[nH]c(N)n4)c3C#N)C(C)(C)C2)o1	Bim-Bfl-1 47
Cc1ccc(-n2ccc(=O)c(-c3ccnc(SCc4cccc(Cl)c4)n3)n2)cc1	Bcl-B Bim block 74, Bcl-2 Bim block 79, Bim-Bfl-1 56
CC(C)c1ccc(S(=O)(=O)/N=C2/C=CC(=O)c3ccccc32)cc1	Bim-Bfl-1 42
COc1cc2[nH]c(=S)nc(Nc3ccc(NC(C)=O)cc3)c2cc1OC	Bim-Bcl-XL 50
COC(=O)C(C(C)=O)C1=C/C(=N\S(=O)(=O)c2ccc(C)cc2)c2ccccc2C1=O (configuration not stated)	none
CCOc1nc(-c2ccc(Cl)cc2)nc2ccccc12	none
Cc1ccc(C)c(Oc2ncnc(N)c2[N+](=O)[O-])c1	Bim-Bfl-1 43, Bim-Bcl-XL 46
Cc1[nH]c2ccccc2c1C(=O)COC(=O)c1c(-c2c(F)cccc2Cl)noc1C	Bim-Bfl-1 43, Bim-Bcl-XL 41
COc1cc2[nH]c(=S)nc(NCCc3ccc(C)cc3)c2cc1OC	none
CCOC(=O)c1c2c3c(cccc3[nH]c1=O)C(=O)c1ccccc1-2	none
Cc1ccc(NCC(=O)c2ccccc2)cc1Cl	none
Cc1ccc(-c2c3c([nH]c(=S)c2C#N)CCCC3)o1	Bim-Bfl-1 41
CN1C(=O)/C(=C/c2ccc(-c3ccccc3[N+](=O)[O-])o2)SC1=Nc1ccc(Cl)c(C(=O)O)c1	Bcl-W Bim block 44, Bcl-B Bim block 44, Bim-Bcl-XL 64
CC1(C)SC(=S)N(NC(=O)Nc2ccccc2)C1N(O)C(=O)Nc1cccc2ccccc12 (configuration not stated)	Bim-Bfl-1 48, Bim-Bcl-XL 45
COc1ccc(CCNc2nc(=S)[nH]c3cc(OC)c(OC)cc23)cc1OC	Bim-Bcl-XL 48
Cc1ccc(N=C2NC(=O)/C(=C/C=C/c3ccco3)S2)cc1	Bim-Bfl-1 52
CCOC(=O)c1c2c3c(c(Cl)ccc3[nH]c1=O)C(=O)c1ccccc1-2	Bim-Bcl-XL 51
CCC(=O)N(CC)C1=C(O)c2ccccc2C(=O)C1=O	Bim-Bfl-1 52
CC(C)c1ccc(C2CC(c3ccc(Br)cc3)=NN2C(N)=S)cc1 (configuration not stated)	Bcl-B Bim block 66
COc1ccccc1OCc1ccc(C(=O)Nc2ccccc2F)cc1	Bcl-B Bim block 63, Bcl-2 Bim block 47
N#Cc1cc(-c2ccccc2)nn1-c1ccccc1	Bim-Bfl-1 57
